For 1 molecule, residual activity results are on record in ChEMBL document CHEMBL2218924, “A broad activity screen in support of a chemogenomic map for kinase signalling research and drug discovery” (Biochem J, 2013).

The residual activity is the signal under treatment as a percentage of the control signal.

Assay [1] has as its target Ephrin type-A receptor 4 (Homo sapiens) (UniProt P54764). The settings on record: at 1 µM.
The target is the same in assay [2]. As to conditions: at 10 µM; call rule not given here.
Assay [3] concerns the target Ephrin type-A receptor 5 (Homo sapiens) (UniProt P54756). The settings on record: at 1 µM.
The target is the same in assay [4]. The settings on record: at 10 µM.
Assay [5] deals with Ephrin type-A receptor 7 (Homo sapiens) (UniProt Q15375). The settings on record: at 1 µM.
The target is the same in assay [6]. The settings on record: at 10 µM.
Assay [7] addresses T1, Ephrin type-B receptor 2 (Homo sapiens) (UniProt P29323).
T1 sequence (whole entry): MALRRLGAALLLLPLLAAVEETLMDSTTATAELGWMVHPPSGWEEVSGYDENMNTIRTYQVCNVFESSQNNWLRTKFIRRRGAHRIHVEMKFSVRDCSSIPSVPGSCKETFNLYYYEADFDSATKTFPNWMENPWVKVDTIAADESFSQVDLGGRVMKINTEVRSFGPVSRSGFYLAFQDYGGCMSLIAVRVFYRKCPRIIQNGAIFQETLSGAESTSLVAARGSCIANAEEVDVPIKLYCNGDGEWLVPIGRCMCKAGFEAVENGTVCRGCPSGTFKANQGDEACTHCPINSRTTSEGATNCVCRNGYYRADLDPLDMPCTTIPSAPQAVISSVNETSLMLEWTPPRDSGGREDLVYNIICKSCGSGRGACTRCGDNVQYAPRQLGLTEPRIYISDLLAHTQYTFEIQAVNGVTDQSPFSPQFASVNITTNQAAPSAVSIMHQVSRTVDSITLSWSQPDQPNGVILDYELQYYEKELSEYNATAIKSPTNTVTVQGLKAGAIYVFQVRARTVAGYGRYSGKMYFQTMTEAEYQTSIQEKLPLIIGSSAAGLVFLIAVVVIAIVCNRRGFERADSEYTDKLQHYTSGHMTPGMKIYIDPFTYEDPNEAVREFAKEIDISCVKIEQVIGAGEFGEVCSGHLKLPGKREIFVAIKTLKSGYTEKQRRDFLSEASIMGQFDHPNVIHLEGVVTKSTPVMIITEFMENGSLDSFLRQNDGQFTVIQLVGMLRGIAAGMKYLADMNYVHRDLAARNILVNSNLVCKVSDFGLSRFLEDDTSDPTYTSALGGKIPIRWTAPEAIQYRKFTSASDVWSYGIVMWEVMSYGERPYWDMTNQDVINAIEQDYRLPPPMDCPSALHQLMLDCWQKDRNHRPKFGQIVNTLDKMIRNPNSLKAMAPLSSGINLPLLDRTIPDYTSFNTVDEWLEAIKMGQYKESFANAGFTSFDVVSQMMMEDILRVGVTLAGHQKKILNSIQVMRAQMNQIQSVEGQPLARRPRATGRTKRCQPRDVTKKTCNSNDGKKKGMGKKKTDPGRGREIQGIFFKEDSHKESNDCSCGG
The settings on record: at 1 µM.

Assay [8] concerns the target T1, Ephrin type-B receptor 2 (Homo sapiens). The settings on record: at 10 µM.
Assay [9] addresses T2, Ephrin type-B receptor 3 (Homo sapiens) (UniProt P54753).
T2 sequence (whole entry): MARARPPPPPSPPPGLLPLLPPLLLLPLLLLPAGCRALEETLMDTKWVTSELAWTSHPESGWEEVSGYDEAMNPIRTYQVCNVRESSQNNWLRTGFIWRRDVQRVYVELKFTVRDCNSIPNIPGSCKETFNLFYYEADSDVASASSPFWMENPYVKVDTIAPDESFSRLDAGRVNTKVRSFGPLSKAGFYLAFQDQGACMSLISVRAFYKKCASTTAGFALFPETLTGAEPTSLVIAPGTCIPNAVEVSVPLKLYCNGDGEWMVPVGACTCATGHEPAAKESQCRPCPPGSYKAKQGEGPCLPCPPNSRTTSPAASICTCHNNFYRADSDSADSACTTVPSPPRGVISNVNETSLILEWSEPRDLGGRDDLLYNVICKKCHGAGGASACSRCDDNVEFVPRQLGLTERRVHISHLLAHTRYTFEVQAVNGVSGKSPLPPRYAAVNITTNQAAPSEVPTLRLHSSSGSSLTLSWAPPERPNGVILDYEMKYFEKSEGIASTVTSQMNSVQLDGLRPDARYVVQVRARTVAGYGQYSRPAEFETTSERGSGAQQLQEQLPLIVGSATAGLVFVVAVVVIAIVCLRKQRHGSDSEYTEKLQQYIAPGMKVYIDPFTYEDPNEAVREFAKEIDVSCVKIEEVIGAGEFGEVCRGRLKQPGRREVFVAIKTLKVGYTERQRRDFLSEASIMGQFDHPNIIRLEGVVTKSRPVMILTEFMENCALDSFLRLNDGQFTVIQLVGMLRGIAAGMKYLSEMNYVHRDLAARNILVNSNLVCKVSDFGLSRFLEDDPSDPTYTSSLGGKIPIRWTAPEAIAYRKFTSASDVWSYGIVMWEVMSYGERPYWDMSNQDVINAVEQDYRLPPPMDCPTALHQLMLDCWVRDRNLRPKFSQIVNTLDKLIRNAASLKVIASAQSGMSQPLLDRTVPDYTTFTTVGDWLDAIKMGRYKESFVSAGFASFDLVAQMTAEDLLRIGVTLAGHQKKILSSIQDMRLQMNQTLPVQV
As to conditions: at 1 µM.

Assay [10] has as its target T2, Ephrin type-B receptor 3 (Homo sapiens). As to conditions: at 10 µM.
For assay [11], the target named is T3, Ephrin type-B receptor 4 (Homo sapiens) (UniProt P54760).
T3 sequence (whole entry): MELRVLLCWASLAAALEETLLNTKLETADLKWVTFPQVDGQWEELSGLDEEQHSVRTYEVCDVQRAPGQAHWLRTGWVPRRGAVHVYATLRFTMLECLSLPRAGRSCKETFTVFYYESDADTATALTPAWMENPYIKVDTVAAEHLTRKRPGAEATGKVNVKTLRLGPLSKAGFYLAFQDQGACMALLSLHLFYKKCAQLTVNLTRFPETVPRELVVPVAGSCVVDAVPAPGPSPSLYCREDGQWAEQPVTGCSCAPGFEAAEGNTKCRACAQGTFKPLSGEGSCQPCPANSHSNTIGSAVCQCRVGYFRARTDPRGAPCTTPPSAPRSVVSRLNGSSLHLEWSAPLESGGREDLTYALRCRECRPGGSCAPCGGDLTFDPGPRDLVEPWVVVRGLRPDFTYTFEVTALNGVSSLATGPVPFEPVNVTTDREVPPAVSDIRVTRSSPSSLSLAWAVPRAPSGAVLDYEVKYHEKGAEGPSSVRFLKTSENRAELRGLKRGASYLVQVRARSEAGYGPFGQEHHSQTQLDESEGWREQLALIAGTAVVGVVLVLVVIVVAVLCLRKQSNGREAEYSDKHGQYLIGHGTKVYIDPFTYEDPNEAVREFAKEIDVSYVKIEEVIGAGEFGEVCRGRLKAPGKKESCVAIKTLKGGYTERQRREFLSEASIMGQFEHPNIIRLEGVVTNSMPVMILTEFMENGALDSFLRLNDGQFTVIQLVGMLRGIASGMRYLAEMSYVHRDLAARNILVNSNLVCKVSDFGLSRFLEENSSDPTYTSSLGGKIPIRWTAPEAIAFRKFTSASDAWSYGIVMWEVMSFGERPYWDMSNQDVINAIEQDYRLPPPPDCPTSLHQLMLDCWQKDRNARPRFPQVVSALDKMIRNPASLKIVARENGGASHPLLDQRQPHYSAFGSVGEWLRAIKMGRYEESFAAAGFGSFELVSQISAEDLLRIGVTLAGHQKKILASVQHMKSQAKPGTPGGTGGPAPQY
The settings on record: at 1 µM.

The target in assay [12] is T3, Ephrin type-B receptor 4 (Homo sapiens). As to conditions: at 10 µM.
For assay [13], the target named is Receptor tyrosine-protein kinase erbB-4 (Homo sapiens) (UniProt Q15303). The settings on record: at 10 µM.
Assay [14] addresses Focal adhesion kinase 1 (Homo sapiens) (UniProt Q05397). The settings on record: at 1 µM.

Ephrin type-A receptor 4 (Homo sapiens), sequence (P54764 whole entry): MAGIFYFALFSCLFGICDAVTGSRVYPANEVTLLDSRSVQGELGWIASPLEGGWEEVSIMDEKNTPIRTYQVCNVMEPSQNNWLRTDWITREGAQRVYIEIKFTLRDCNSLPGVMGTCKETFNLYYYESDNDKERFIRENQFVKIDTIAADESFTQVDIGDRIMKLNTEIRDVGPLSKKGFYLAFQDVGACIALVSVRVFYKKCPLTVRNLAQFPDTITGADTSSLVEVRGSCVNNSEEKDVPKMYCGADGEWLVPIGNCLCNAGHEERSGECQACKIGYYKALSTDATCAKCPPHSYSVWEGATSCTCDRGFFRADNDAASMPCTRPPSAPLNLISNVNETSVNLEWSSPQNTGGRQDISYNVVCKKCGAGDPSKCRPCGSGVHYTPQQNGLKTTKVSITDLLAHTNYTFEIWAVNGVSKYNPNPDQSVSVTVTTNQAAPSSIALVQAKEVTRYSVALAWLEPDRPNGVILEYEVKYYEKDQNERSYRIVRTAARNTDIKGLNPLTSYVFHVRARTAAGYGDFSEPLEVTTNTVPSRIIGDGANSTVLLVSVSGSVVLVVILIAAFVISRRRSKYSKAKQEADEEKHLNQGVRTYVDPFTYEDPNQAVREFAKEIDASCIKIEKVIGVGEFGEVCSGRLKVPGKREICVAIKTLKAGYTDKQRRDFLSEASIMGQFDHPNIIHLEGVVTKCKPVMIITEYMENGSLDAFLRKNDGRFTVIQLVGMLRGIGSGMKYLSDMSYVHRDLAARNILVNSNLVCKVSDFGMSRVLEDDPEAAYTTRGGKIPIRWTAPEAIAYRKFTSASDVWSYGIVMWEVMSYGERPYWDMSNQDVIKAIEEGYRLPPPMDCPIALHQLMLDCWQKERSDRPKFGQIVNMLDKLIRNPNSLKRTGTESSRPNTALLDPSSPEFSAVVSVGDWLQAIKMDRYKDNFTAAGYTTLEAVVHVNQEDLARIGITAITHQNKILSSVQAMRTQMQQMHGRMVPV
Ephrin type-A receptor 5 (Homo sapiens), sequence (P54756 whole entry): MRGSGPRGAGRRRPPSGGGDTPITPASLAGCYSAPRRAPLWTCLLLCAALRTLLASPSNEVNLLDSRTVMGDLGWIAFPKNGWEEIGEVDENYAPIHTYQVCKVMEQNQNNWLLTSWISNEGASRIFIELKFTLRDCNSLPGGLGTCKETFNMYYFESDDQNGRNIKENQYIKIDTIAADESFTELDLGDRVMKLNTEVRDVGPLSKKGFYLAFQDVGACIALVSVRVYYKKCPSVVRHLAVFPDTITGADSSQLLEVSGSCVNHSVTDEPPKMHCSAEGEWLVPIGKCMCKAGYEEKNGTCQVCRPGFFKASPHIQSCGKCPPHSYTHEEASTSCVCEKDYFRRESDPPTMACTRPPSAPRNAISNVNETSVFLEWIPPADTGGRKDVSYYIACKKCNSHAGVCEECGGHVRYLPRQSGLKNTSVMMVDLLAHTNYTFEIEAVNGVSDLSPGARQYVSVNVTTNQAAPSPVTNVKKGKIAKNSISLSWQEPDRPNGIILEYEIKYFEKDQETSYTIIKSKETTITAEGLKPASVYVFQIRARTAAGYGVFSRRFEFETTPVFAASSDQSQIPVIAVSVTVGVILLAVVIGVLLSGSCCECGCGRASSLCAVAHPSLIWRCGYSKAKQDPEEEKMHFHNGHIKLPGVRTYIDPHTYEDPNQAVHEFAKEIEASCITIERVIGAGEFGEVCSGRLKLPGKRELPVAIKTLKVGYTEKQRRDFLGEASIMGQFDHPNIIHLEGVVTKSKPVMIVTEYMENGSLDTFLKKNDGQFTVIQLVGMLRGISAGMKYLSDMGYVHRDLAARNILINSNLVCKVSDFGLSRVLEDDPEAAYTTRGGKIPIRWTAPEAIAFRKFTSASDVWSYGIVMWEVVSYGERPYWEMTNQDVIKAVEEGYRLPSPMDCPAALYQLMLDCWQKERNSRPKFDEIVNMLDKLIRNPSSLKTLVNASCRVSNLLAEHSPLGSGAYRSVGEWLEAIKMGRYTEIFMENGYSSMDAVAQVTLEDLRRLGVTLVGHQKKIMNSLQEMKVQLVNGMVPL
Ephrin type-A receptor 7 (Homo sapiens), sequence (Q15375 28-998 limits assumed): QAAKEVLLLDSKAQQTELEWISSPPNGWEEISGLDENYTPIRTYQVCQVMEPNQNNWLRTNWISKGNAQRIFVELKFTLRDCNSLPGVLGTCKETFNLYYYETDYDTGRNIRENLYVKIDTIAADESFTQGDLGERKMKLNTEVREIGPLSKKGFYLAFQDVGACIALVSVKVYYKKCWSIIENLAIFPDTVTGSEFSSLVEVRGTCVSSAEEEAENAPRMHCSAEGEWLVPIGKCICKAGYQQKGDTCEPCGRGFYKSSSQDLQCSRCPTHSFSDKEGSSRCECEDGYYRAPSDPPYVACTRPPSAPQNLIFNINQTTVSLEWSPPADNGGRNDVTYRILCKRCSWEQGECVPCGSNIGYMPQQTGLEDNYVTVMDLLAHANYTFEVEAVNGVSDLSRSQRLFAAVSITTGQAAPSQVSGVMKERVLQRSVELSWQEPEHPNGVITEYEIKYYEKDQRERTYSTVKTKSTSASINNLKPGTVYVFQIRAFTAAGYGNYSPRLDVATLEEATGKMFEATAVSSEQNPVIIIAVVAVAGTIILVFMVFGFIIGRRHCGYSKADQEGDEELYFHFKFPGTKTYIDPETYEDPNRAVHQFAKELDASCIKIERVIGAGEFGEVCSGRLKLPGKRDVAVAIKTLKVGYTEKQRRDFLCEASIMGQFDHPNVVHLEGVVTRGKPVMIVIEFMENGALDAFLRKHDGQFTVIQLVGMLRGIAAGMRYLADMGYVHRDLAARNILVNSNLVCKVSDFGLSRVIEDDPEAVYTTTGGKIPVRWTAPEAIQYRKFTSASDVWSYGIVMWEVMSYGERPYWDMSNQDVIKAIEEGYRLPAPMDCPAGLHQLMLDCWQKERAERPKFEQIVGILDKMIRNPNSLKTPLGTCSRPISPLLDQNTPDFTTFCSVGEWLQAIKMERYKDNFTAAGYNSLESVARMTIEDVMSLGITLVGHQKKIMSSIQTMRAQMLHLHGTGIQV
Receptor tyrosine-protein kinase erbB-4 (Homo sapiens), sequence (Q15303 whole entry): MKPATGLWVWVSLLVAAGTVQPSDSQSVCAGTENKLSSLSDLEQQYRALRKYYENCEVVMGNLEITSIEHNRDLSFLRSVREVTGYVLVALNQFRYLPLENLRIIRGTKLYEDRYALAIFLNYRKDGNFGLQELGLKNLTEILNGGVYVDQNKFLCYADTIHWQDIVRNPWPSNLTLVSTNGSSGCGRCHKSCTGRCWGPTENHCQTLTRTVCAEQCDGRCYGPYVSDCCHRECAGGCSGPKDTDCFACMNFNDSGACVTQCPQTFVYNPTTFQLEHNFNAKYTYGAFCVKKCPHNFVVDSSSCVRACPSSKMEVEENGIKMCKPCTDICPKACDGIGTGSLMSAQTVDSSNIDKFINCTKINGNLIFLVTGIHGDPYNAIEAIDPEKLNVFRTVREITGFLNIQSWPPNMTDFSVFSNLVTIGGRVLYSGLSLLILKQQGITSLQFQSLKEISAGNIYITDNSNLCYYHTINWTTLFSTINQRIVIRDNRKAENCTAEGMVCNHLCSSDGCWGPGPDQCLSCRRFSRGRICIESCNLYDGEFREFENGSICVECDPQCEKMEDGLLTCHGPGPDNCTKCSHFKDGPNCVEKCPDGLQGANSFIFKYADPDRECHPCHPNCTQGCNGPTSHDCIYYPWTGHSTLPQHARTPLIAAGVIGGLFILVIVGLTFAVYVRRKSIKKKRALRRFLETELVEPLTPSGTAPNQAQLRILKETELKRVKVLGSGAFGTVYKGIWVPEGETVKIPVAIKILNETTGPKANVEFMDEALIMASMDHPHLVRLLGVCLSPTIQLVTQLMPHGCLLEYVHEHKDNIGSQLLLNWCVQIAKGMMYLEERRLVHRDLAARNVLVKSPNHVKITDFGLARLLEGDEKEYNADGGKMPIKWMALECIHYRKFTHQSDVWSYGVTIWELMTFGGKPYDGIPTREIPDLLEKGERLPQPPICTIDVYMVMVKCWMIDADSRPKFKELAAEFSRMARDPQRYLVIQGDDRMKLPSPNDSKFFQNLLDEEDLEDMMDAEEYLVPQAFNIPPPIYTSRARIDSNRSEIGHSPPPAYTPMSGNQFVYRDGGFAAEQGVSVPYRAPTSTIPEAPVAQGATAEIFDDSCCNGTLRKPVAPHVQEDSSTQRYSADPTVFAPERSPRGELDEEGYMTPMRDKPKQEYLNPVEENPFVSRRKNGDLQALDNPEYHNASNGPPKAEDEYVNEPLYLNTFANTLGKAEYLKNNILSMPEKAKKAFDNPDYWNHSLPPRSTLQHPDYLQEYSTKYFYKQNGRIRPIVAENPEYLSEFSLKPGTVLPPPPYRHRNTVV

On to `CCc1nc(-c2ccc(OC)cc2)[nH]c1-c1ccncc1`, for which the residual activity in assay [1] is 114%; in assay [2], 109%; in assay [3] it was 116%; in assay [4] it was 104%; in assay [5], 114%; in assay [6], 100%. Also, the residual activity in [7] is 120%; in [8], 115%; in assay [9], 110% (inactive); in [10], 111%; in assay [11] it was 112%; in assay [12] it was 101%. The figures for the residual activity in assay [13] and in assay [14] were 108% and 115%, respectively.
